One assay addresses RUNX1 (UniProt Q01196). The assay can be described thus: RUNX1 binding intensity (PBM fluorescence), RUNX1 alone (arbitrary fluorescence units); higher = stronger binding. Conditions: RUNX1 concentration 2 nM; ETS1 concentration 0 nM. The procedure:
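Cooperative gcPBM on 36-bp genomic probes with neighbouring ETS1 and RUNX1 sites. Recombinant human RUNX1 (2 nM) was incubated alone or with ETS1 (25 nM) and detected with anti-RUNX1 antibody plus Alexa488 secondary. Values are medians over 4 replicate spots; the RUNX1+ETS1 data were normalised to the RUNX1-only data. The probes sit in constant array flanks that are not printed.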
CCATTTCCCCCATCACTTTGAATTGTGGTTCTTCTC: the RUNX1 binding intensity came to 1590.
The sequence AGCTTCCGAGTCTGTTGTGGAGTGGGAACCGCGACT registered an RUNX1 binding intensity of 724.
Still for that read-out and setting: the result for AACAGGCAAAGGACAGGATGTGGTGAGCGTCGGCCC reads 774.
ACACCGGAAGCCCAACAGCATGCCGAGTAACCACCC gave an RUNX1 binding intensity of 864.
In turn, GTTGGGCTTTGAGGATGTGGGTTCTAGAAGTTTACA displayed an RUNX1 binding intensity of 890.

The target in another assay is RUNX1 (UniProt Q01196). The assay can be described thus: TF binding intensity (PBM fluorescence), negative control probe (arbitrary fluorescence units); higher = stronger binding.
Sequence of RUNX1 (Q01196 whole entry): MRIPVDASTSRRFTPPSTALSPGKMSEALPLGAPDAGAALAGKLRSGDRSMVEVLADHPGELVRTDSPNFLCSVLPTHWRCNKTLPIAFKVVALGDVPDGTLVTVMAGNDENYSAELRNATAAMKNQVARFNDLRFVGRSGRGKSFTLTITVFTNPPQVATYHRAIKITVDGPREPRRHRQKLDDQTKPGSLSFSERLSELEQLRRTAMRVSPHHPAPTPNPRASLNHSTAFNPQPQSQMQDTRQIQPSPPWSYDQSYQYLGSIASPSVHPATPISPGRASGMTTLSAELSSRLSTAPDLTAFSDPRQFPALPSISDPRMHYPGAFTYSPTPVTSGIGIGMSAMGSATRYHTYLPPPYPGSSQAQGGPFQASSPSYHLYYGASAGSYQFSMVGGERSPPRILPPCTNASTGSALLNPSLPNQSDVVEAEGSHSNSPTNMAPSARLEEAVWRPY
Conditions: not given
As for the experimental part:
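gcPBM negative-control 36-bp genomic probes lacking TF binding sites. Each was incubated with recombinant human ETS1 or RUNX1 alone and detected by antibody fluorescence. Values are medians over replicate spots (4 spots for the ETS1-RUNX1 arrays, 3 for the ETS1-ETS1 array). The probes sit in constant array flanks that are not printed.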
“TCGAACAGAATGGAACGGAACGGAACGGAGCGTAAC (protein concentration 2 nM)”: the TF binding intensity stood at 1650.
The sequence “ACGCTGCGCATGCGCCGGAAGTTGCAGCCGTGAAGC (protein concentration 2 nM)” registered a TF binding intensity of 811.
“ATTCCATTCCAATCCTTTCCGCTCGGCTAAATTCCT (protein concentration 2 nM)” gave a TF binding intensity of 1450.
“GTCCAGGCAAGAAACAGGAAGTGTGTCATGCACAGA (protein concentration 2 nM)” registered a TF binding intensity of 870.
In turn, “GCGTACACCTGCCGCCGGAAGAAGAGCGACGGTCGC (protein concentration 2 nM)” came in with a TF binding intensity of 909.
Still for that read-out and setting: the result for “GCCTCACAAAAGAACAGGATGTTGTTGATTTGTCAC (protein concentration 2 nM)” reads 828; that for “CTTCTGTCTCCAAAACGGAAATAATAACTTGAGATT (protein concentration 2 nM)”, 989; that for “TCGGCGGCGGAGCACCGGAAGTTCTGCAGCACTGGC (protein concentration 2 nM)”, 880.
The sequence “CGAGCTTAGAAGGCGCTTCCGATGGGCGGAGTTTAG (protein concentration 2 nM)” yielded a TF binding intensity of 742.
Same read-out and setting: the same measure for “GGTGTCAAAGCCGAGCGGAAGCGGGGCTGGAATTGG (protein concentration 2 nM)”: 891.
The sequence “GACGAGCCCGGTGGCAGGAAGTGACAGTGAGAAACT (protein concentration 2 nM)” showed a TF binding intensity of 965.
“AGGAGTTTGCTCATCCTTCCGGATCCAAAGGCTGCG (protein concentration 2 nM)” came in with a TF binding intensity of 712.

Values taken from the supplement of paper PMC10681739.
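For RUNX1 binding intensity (PBM fluorescence), RUNX1 alone in this document: Full-length recombinant human RUNX1 bound to double-stranded 36-bp genomic probes on a high-density microarray, scored as Alexa488 fluorescence per spot via anti-RUNX1 antibody, median of four replicate spots.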
